Inconclusive results are not listed. Unmarked numbers belong to inactive results. Activity calls are given as the source filed them. Calls come from the whole dose curve; as a rule, active = well fitted cell-killing curve with a large enough effect in the repeat runs; inconclusive = weak or mixed curves, or effect the other way; inactive = no such curve, though single readings can be large or run the other way.
Test: qHTS assay to identify small molecule agonists of the vitamin D receptor (VDR) signaling pathway - cell viability counter screen (AID 743224); note: nearly all actives have a fitted effect of over 50% in size
Details: VDR-bla HEK293T viability, CellTiter-Glo luminescence, 16 h; series mostly up to 62.6 µM; activity change, negative = cytotoxicity: at the top concentration
Description: U.S. Tox21 Program National Center for Advancing Translational Sciences [NCATS] NIH Chemical Genomics Center [NCGC] U.S. Environmental Protection Agency [EPA] National Institutes of Environmental Health Sciences [NIEHS] National Toxicology Program [NTP] U.S. Food and Drug Administration [FDA] Tox21 Assay Overview: The vitamin D receptor (VDR), a member of nuclear hormone receptor superfamily, plays a critical role in calcium homeostasis and bone metabolism. It is also involved in cell differentiation and growth, and thrombogenicity. […] The cytotoxicity of the Tox21 compound library against the VDR-bla cell line was tested in parallel by measuring the cell viability using CellTiter-Glo assay (Promega, Madison, WI) in the same wells.
Tox21 Assay Protocol Summary: VDR-bla cells were dispensed at 2,000 cells/6 uL/well into black wall/clear-bottom 1536-well plates using a Multidrop Combi (Thermo Fisher Scientific, Waltham, MA) dispenser. After the assay plates were incubated at a 37C and 5% CO2 for 4 h, 23 nL of compounds dissolved in DMSO, positive controls or DMSO only was transferred to the assay plate by a Pintool station (Kalypsys, San Diego, CA). The plates were incubated at 37C and 5% CO2 for 16 h. After 1 uL of LiveBLAzerTM B/G FRET substrate was added using a Bioraptr Flying Reagent Dispenser (FRD) workstation (Beckman Coulter, Indianapolis, IN, USA), the plates were incubated at room temperature for 2 h, and fluorescence intensity was measured by an Envision plate reader (PerkinElmer, Shelton, CT). For cell viability readout that measures cytotoxicity, 3 ul/well of CellTiter-Glo reagent was added into the assay plates using a FRD. After 30 min incubation at room temperature, the luminescence intensity in the plates was measured using a ViewLux (PerkinElmer) plate reader.
% is set by controls: 0 for no effect and ±100 for the full control effect.

SMILES | outcome | activity change, negative = cytotoxicity
O=C(O)c1ccccn1 | inactive | 
ClCCBr | inactive | 
C=C(C)CCl | inactive | 
Nc1ccccc1C(=O)O | inactive | 
Oc1ccccc1Cl | inactive | 
CCC(C)(CC)c1cc(NC(=O)c2c(OC)cccc2OC)on1 | inactive | 
CCCCOC(=O)c1ccccc1C(=O)OCCCC | inactive | 
[O-][Cl+2]([O-])O | inactive | 
Clc1ccccc1Cl | inactive | 
CN(N=O)c1ccccc1 | inactive | 
CC(C)N1C(=O)c2ccccc2NS1(=O)=O | inactive | 
Cc1ccc(N)cc1Cl | inactive | 
CCNc1nc(NC(C)(C)C)nc(SC)n1 |  | -1.2%
O=Cc1cccc(Oc2ccccc2)c1 | inactive | 
BrCCBr | inactive | 
C[C@]12CC[C@H]3[C@@H](CC[C@@]45O[C@@H]4C(O)=C(C#N)C[C@]35C)[C@@H]1CC[C@@H]2O | inactive | 
c1cc2c3c(cccc3c1)CC2 |  | 8.46% [at 81.1 µM]
CCCCCCCCCCCC#N | inactive | 
CNC(=O)Oc1ccccc1OC(C)C | inactive | 
Cc1[nH]c(=O)n(C(C)(C)C)c(=O)c1Cl | inactive | 

SMILES | outcome | activity change, negative = cytotoxicity
C#CC(C)(C)NC(=O)c1cc(Cl)cc(Cl)c1 | inactive | 
C1CN2CCN1CC2 | inactive | 
COCCl | inactive | 
CN(C)CCO |  | 11.5%
CCOP(=S)(OCC)SCCSCC | inactive | 
O=S(=O)(c1ccc(O)cc1)c1ccc(O)cc1 | inactive | 
CCCC1COC(Cn2cncn2)(c2ccc(Cl)cc2Cl)O1 (stereo not given) | inactive | 
CCNc1nc(NC(C)C)nc(SC)n1 | inactive | 
C=CCO | inactive | 
ClCc1cccnc1 | inactive | 
Cn1cc(-c2ccccc2)c(=O)c(-c2cccc(C(F)(F)F)c2)c1 | inactive | 
CCC[CH2][Sn]([Cl])([Cl])[Cl] | inactive | 
O=C(NC(=O)c1c(F)cccc1F)Nc1cc(Cl)c(OC(F)(F)C(F)C(F)(F)F)cc1Cl (stereo not given) | inactive | 
CC(Oc1ccc(Cl)cc1Cl)C(=O)O (stereo not given) | inactive | 
NCC(O)c1ccc(O)cc1 (stereo not given) | inactive | 
CC1C=[C-]C=C1.[C-]#[O+].[C-]#[O+].[C-]#[O+].[Mn] | inactive | 
CC(C)(Cl)Cl | inactive | 
O=NN1CCCCCCC1 | inactive | 
CC(Br)C(=O)O (stereo not given) | inactive | 
O=[N+]([O-])c1ccccc1 | inactive | 

Source: PubChem BioAssay (Tox21)
